This note sets out measurements from PubChem BioAssay (NCATS).

Records with an inconclusive call do not appear. Unmarked numbers belong to inactive results. Calls come from the whole dose curve; as a rule, active = well fitted curve in the direction sought with a large enough effect; inconclusive = small, poorly fitted or top-dose-only effect, or another doubt; inactive = no such curve, though single readings can be large; an effect the other way counts as inactive or inconclusive.

One assay is described as follows: NS1 protein of Zika virus - qHTS assay to identify small molecule inhibitors in human HEK 293 cells (AID 1347053).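 Note: plate controls were infected untreated cells for no effect and uninfected cells for full effect; nearly all actives have a fitted effect of over 55% in size.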 The following applies: HEK293 ZIKV MR766 infection, NS1 TR-FRET, 24 h; series mostly up to 46.1 µM; activity change, negative = inhibition: at the top concentration. Put shortly:
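Readout was TR-FRET using paired anti-NS1 antibodies after 24 h infection of HEK 293 cells with ZIKV MR766 (MOI = 0.5). Compound preceded virus by 1 h; reduced signal reflects lower NS1 expression.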
A general note: qHTS replaces the single test concentration by a dilution series.
For `COc1ccc2c(c1)c(CC(=O)OC/C=C(\C)CC/C=C(\C)CCC=C(C)C)c(C)n2C(=O)c1ccc(Cl)cc1`, the “activity change, negative = inhibition” value is 6.99%.
Consider `CCCN(CCC)C(=O)C(CCC(=O)OCCCN1CCN(CCOC(=O)Cc2c(C)n(C(=O)c3ccc(Cl)cc3)c3ccc(OC)cc23)CC1)NC(=O)c1ccccc1` (configuration not stated), for which the “activity change, negative = inhibition” value is 22.9%.
Still for that read-out and setting: in the case of `CC[N+](CC)(CC)CCOC(=O)C(C1CCCC1)C1CCCC1` it was 0.666%; in that of `CC(NC(CCc1ccccc1)C(=O)O)C(=O)N1C(=O)N(C)CC1C(=O)O` (configuration not stated), 3.17%.
Turning to `CC(C)(C)c1ccc(C(=O)CCCCl)cc1`, the “activity change, negative = inhibition” value was -7.71%.
Same read-out and setting: to `CC[N+]1(CC)CCC(=C(c2ccccc2)c2ccccc2)C1C` (configuration not stated) belongs 2.86%; to `CCCc1c2oc(C(=O)O)cc(=O)c2cc2c(=O)cc(C(=O)O)n(CC)c12`, -5.88%.
On the same count and under the same terms, in the case of `C#Cc1ccc(-c2ccccc2F)cc1` it was -1.92%; in that of `COC(=O)/C=C\C(=O)OC`, -2.67%.
The same measure, in the same setting: to `CC(=O)O[C@H]1CC[C@@]2(C)C(=CC[C@@H]3[C@@H]2CC[C@]2(C)C(C(C)=O)=CC[C@@H]32)C1` belongs -4.64%; to `CCC[C@H](N[C@@H](C)C(=O)N1[C@H](C(=O)O)C[C@@H]2CCCC[C@@H]21)C(=O)OCC`, 9.62%; to `C[N+](C)(CCOc1ccccc1)Cc1cccs1`, 4.12%.
Consider `CCCCOC(=O)CCCCCCCCC(=O)OCCCC`, for which the “activity change, negative = inhibition” value is 2.67%.
Still for that read-out and setting: in the case of `CC1(C)O[C@@H]2C[C@H]3[C@@H]4C[C@H](F)C5=CC(=O)C=C[C@]5(C)[C@@]4(F)[C@@H](O)C[C@]3(C)[C@]2(C(=O)CO)O1` it was -19.1%; in that of `CO/N=C(/C(=O)N[C@@H]1C(=O)N2C(C(=O)[O-])=C(C[n+]3ccn4ncccc43)CS[C@H]12)c1nsc(N)n1`, -3.49%.
As for `CC(NN)c1ccccc1` (configuration not stated), the “activity change, negative = inhibition” value was -11.6% [at 20.1 µM].
Same read-out and setting: in the case of `O=C(c1cc(O)c(O)c(O)c1)c1ccc(O)c(O)c1O` it was 0.657%.
As to `Cc1cc(O)c(C)c(C)c1O`, the “activity change, negative = inhibition” value was -0.556%.
The same measure, in the same setting: in the case of `CCCOc1ccc2c(c1)CC[C@@H]1[C@@H]2CC[C@]2(C)C(OC)CC[C@@H]12` (some centres not stated) it was 0.385%.
Consider `CO/N=C(\C(=O)O)c1csc(NC(=O)CCl)n1`, for which the “activity change, negative = inhibition” value is -3.2%.
With `CCN1CCN(C(=O)N[C@@H](C(=O)N[C@@H]2C(=O)N3[C@@H]2SC(C)(C)[C@H]3C(=O)O)c2ccccc2)C(=O)C1=O`, the “activity change, negative = inhibition” value was -0.668%.
On the same count and under the same terms, in the case of `CC(=O)N(c1onc(C)c1C)S(=O)(=O)c1ccc(N)cc1` it was 2.49%; in that of `Fc1ccc(C(c2ccc(F)cc2)N2CCNCC2)cc1`, 3.91%.
The same measure, in the same setting: in the case of `N#Cc1cc(NC(=O)C(=O)O)c(Cl)c(NC(=O)C(=O)O)c1` it was -4.49%.
Turning to `CC1CCCCN1CCCOC(=O)c1ccc(OC2CCCCC2)cc1` (configuration not stated), the “activity change, negative = inhibition” value was 21.3%.
`C[C@H]1C[C@@H]2[C@H]([C@@H](O)C[C@@]3(C)[C@H]2CC[C@]3(O)C(=O)CO)[C@@]2(C)C=CC(=O)C=C12`: the “activity change, negative = inhibition” value was -7.95%.
Still for that read-out and setting: in the case of `NS(=O)(=O)c1cc2c(cc1Cl)CN(C1CCCCC1)C2=O` it was -0.787%; in that of `CCC1(c2cnc[nH]2)Cc2ccccc2C1`, -7.1%; in that of `CC(=O)Nc1ccc(S(=O)(=O)Nc2cc(C)on2)cc1`, -11.4%.
Same read-out and setting: in the case of `Cc1nc([N+](=O)[O-])cn1-c1ccc([N+](=O)[O-])cc1` it was -10.7%.
Still for that read-out and setting: to `CCOC(=O)N1CCC(Nc2ccc(Cl)cc2N)CC1` belongs 2.29%; to `CO[C@@H]1[C@@H](O[C@@H]2O[C@H](C)[C@@H](O[C@H]3C[C@@](C)(O)[C@@H](O)[C@H](C)O3)[C@H](N(C)C)[C@H]2O)[C@@H](CC=O)C[C@@H](C)[C@@H](O[C@@H]2CC[C@H](N(C)C)[C@@H](C)O2)/C=C/C=C/C[C@@H](C)OC(=O)C[C@H]1OC(C)=O`, 11.2%.
`COC(=O)C1=C(C)NC(C)=C(C(=O)OCCc2ccc(N3CCN(C(c4ccccc4)c4ccccc4)CC3)cc2)C1c1cccc([N+](=O)[O-])c1` (configuration not stated): the “activity change, negative = inhibition” value is 5.3%.
In the case of `CCCCCCn1c(=O)c2c(ncn2C)n(C)c1=O`, the “activity change, negative = inhibition” value was 11.9%.
Same read-out and setting: to `OC1(c2ccccc2)CCNCC1` belongs 0.927%; to `CN(C)CCOC1=Cc2ccccc2Sc2ccc(Cl)cc21`, 7.11%.

Another assay can be described thus: qHTS of pediatric cancer cell lines to identify multiple opportunities for drug repurposing: Primary screen for TC32 cells (AID 1347089). Note: % is set by controls: 0 for no effect and ±100 for the full control effect; nearly all actives have a fitted effect of over 60% in size. To be noted: TC32 Ewing sarcoma viability, CellTiter-Glo luminescence, 48 h; series mostly up to 45.8 µM; activity change, negative = cytotoxic: at the top concentration. In a few lines:
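In the primary qHTS, MIPE compounds were tested at 11 concentrations (0.78 nM to 46 µM) and NPC compounds at 8 (0.59 nM to 46 µM) on TC32 cells for 48 h. CellTiter-Glo luminescence gave viability.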
Take `COc1ccc2c(c1)c(CC(=O)OC/C=C(\C)CC/C=C(\C)CCC=C(C)C)c(C)n2C(=O)c1ccc(Cl)cc1`: the “activity change, negative = cytotoxic” value is 4.39%.
On the same count and under the same terms, to `CCCN(CCC)C(=O)C(CCC(=O)OCCCN1CCN(CCOC(=O)Cc2c(C)n(C(=O)c3ccc(Cl)cc3)c3ccc(OC)cc23)CC1)NC(=O)c1ccccc1` (configuration not stated) belongs -2.6%; to `CC[N+](CC)(CC)CCOC(=O)C(C1CCCC1)C1CCCC1`, -1.43%.
Still for that read-out and setting: to `CC(NC(CCc1ccccc1)C(=O)O)C(=O)N1C(=O)N(C)CC1C(=O)O` (configuration not stated) belongs 15.6%; to `CC(C)(C)c1ccc(C(=O)CCCCl)cc1`, 16.4%.
In the case of `CC[N+]1(CC)CCC(=C(c2ccccc2)c2ccccc2)C1C` (configuration not stated), the “activity change, negative = cytotoxic” value is 10.8%.
The same measure, in the same setting: to `CCCc1c2oc(C(=O)O)cc(=O)c2cc2c(=O)cc(C(=O)O)n(CC)c12` belongs 10.8%; to `C#Cc1ccc(-c2ccccc2F)cc1`, 9.48%.
`COC(=O)/C=C\C(=O)OC`: the “activity change, negative = cytotoxic” value is 4.39%.
The same measure, in the same setting: to `CC(=O)O[C@H]1CC[C@@]2(C)C(=CC[C@@H]3[C@@H]2CC[C@]2(C)C(C(C)=O)=CC[C@@H]32)C1` belongs 8.36%.
Consider `CCC[C@H](N[C@@H](C)C(=O)N1[C@H](C(=O)O)C[C@@H]2CCCC[C@@H]21)C(=O)OCC`, for which the “activity change, negative = cytotoxic” value is 11.8%.
Still for that read-out and setting: to `C[N+](C)(CCOc1ccccc1)Cc1cccs1` belongs -4.7%; to `CCCCOC(=O)CCCCCCCCC(=O)OCCCC`, 10.7%; to `CC1(C)O[C@@H]2C[C@H]3[C@@H]4C[C@H](F)C5=CC(=O)C=C[C@]5(C)[C@@]4(F)[C@@H](O)C[C@]3(C)[C@]2(C(=O)CO)O1`, 2.82%.
On the same count and under the same terms, in the case of `CO/N=C(/C(=O)N[C@@H]1C(=O)N2C(C(=O)[O-])=C(C[n+]3ccn4ncccc43)CS[C@H]12)c1nsc(N)n1` it was -4.46%; in that of `CC(NN)c1ccccc1` (configuration not stated), 5.7% [at 16 µM]; in that of `O=C(c1cc(O)c(O)c(O)c1)c1ccc(O)c(O)c1O`, -21.4%.
Same read-out and setting: in the case of `Cc1cc(O)c(C)c(C)c1O` it was 5.78%.
Regarding `CCCOc1ccc2c(c1)CC[C@@H]1[C@@H]2CC[C@]2(C)C(OC)CC[C@@H]12` (some centres not stated), the “activity change, negative = cytotoxic” value is 4.02%.
In the case of `CO/N=C(\C(=O)O)c1csc(NC(=O)CCl)n1`, the “activity change, negative = cytotoxic” value is 16.5%.
On the same count and under the same terms, to `CCN1CCN(C(=O)N[C@@H](C(=O)N[C@@H]2C(=O)N3[C@@H]2SC(C)(C)[C@H]3C(=O)O)c2ccccc2)C(=O)C1=O` belongs 3.92%; to `CC(=O)N(c1onc(C)c1C)S(=O)(=O)c1ccc(N)cc1`, 6.73%.
Regarding `Fc1ccc(C(c2ccc(F)cc2)N2CCNCC2)cc1`, the “activity change, negative = cytotoxic” value was 0.587%.
Same read-out and setting: in the case of `N#Cc1cc(NC(=O)C(=O)O)c(Cl)c(NC(=O)C(=O)O)c1` it was 18.6%; in that of `CC1CCCCN1CCCOC(=O)c1ccc(OC2CCCCC2)cc1` (configuration not stated), 6.65%.
The same measure, in the same setting: in the case of `C[C@H]1C[C@@H]2[C@H]([C@@H](O)C[C@@]3(C)[C@H]2CC[C@]3(O)C(=O)CO)[C@@]2(C)C=CC(=O)C=C12` it was 9.39%; in that of `NS(=O)(=O)c1cc2c(cc1Cl)CN(C1CCCCC1)C2=O`, 12.9%; in that of `CCC1(c2cnc[nH]2)Cc2ccccc2C1`, 0.364%.
In the case of `CC(=O)Nc1ccc(S(=O)(=O)Nc2cc(C)on2)cc1`, the “activity change, negative = cytotoxic” value was 23.3%.
The same measure, in the same setting: in the case of `Cc1nc([N+](=O)[O-])cn1-c1ccc([N+](=O)[O-])cc1` it was 12%; in that of `CCOC(=O)N1CCC(Nc2ccc(Cl)cc2N)CC1`, -11.6%.
Same read-out and setting: to `CO[C@@H]1[C@@H](O[C@@H]2O[C@H](C)[C@@H](O[C@H]3C[C@@](C)(O)[C@@H](O)[C@H](C)O3)[C@H](N(C)C)[C@H]2O)[C@@H](CC=O)C[C@@H](C)[C@@H](O[C@@H]2CC[C@H](N(C)C)[C@@H](C)O2)/C=C/C=C/C[C@@H](C)OC(=O)C[C@H]1OC(C)=O` belongs -2.83%.
The same measure, in the same setting: in the case of `COC(=O)C1=C(C)NC(C)=C(C(=O)OCCc2ccc(N3CCN(C(c4ccccc4)c4ccccc4)CC3)cc2)C1c1cccc([N+](=O)[O-])c1` (configuration not stated) it was 15.1%.
Turning to `CCCCCCn1c(=O)c2c(ncn2C)n(C)c1=O`, the “activity change, negative = cytotoxic” value is 17.4%.
Same read-out and setting: in the case of `OC1(c2ccccc2)CCNCC1` it was 4.02%; in that of `CN(C)CCOC1=Cc2ccccc2Sc2ccc(Cl)cc21`, -6.29%.
